Assay results as given in PubChem BioAssay (Tox21).
Results filed as inconclusive are left out. Activity calls are given as the source filed them. Unless noted, calls follow the shape of the dose curve; as a rule, active = well fitted curve in the direction sought with a large enough effect in the repeat runs; inconclusive = weak or mixed curves; inactive = no such curve, though single readings can be large; an effect the other way counts as inactive or inconclusive. Non-standard residues stand in square brackets, D forms with d. Residues, ends and D or L forms follow the SMILES beside them. pGlu = O=C1CC[C@@H](C(=O)O)N1; Thz = O=C(O)[C@@H]1CSCN1

What was measured:
[1] = qHTS assay to identify small molecule antagonists of the thyroid receptor (TR) signaling pathway - cell viability counter screen (AID 743064); also: nearly all actives have a fitted effect of over 50% in size; also: potency is read from the fitted curve at half-maximal effect
Summary of the method: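 Same-well viability check: GH3.TRE-Luc cells stimulated with 1 nM T3 alongside test compound for 23.5 h, followed by CellTiter-Fluor fluorescence.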

[2] = qHTS assay to identify small molecule antagonists of the thyroid receptor (TR) signaling pathway (AID 743065); also: nearly all actives have a fitted effect of over 55% in size; also: potency is read from the fitted curve at half-maximal effect
Summary of the method: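 GH3.TRE-Luc rat pituitary cells carrying two TR response elements driving luciferase were plated for 4 h, given compound plus 1 nM T3 (final), and incubated 23.5 h at 37 C. ONE-Glo luminescence measured reporter inhibition; CellTiter-Fluor fluorescence tracked cytotoxicity.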

[3] = test system: thyroid hormone receptor (rat, GH3 cells); experiment: qHTS assay to identify small molecule agonists of the thyroid receptor (TR) signaling pathway (AID 743066; calls by dose curve)
[4] = biological target: Estrogen receptor (Homo sapiens) (UniProt P03372); experiment: qHTS assay to identify small molecule antagonists of the estrogen receptor alpha (ER-alpha) signaling pathway (AID 743069; active = well fitted curve in the direction sought with a large enough effect in the signal ratio in the repeat runs, not every such curve was filed as active; the % refers to the signal ratio; also: potency is read from the fitted curve at half-maximal effect)
Chain of Estrogen receptor (Homo sapiens) (P03372 whole entry, looked up): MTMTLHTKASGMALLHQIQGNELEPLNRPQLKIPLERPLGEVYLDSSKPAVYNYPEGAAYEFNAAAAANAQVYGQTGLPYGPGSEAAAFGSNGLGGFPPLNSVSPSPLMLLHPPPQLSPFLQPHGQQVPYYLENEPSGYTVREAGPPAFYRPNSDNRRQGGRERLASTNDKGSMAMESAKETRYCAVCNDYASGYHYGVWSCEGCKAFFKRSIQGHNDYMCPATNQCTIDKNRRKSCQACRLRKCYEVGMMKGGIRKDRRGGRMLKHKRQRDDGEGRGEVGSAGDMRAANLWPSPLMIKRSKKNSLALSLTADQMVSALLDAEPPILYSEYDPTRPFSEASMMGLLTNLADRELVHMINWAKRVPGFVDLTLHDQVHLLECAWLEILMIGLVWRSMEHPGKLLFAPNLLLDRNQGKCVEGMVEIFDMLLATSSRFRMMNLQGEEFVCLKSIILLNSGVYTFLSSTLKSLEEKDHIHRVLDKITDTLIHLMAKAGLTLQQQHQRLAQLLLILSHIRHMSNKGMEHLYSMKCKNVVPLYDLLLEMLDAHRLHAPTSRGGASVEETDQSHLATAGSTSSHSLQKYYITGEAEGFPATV
Summary of the method: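 A 17beta-estradiol challenge was applied right after compound transfer to ER-alpha-UAS-bla HEK293 cells previously kept in charcoal-stripped serum. Plates stood 18 hr at 37C and 5% CO2; fluorescence was read following 2 hr FRET substrate loading at room temperature.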

[5] = qHTS assay to identify small molecule antagonists of the estrogen receptor alpha (ER-alpha) signaling pathway - cell viability counter screen (AID 743074; calls by dose curve;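 also: HEK293 cells carrying ER-alpha-UAS-bla reporter stimulated with 17beta-estradiol; nearly all actives have a fitted effect of over 45% in size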; also: potency is read from the fitted curve at half-maximal effect)
[6] = biological target: Estrogen receptor (Homo sapiens) (UniProt P03372); experiment: qHTS assay to identify small molecule agonists of the estrogen receptor alpha (ER-alpha) signaling pathway (AID 743075; calls by dose curve;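 also: HEK293 GripTite cells with ER-alpha and UAS-driven beta-lactamase reporter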)
[7] = biological target: Estrogen receptor (Homo sapiens) (UniProt P03372); experiment: qHTS assay to identify small molecule agonists of the estrogen receptor alpha (ER-alpha) signaling pathway using the BG1 cell line (AID 743079); conditions: BG1Luc4E2 cells, ERE-luciferase agonist, 22 h; activation: at 70.3 µM (top of the series); also: nearly all actives have a fitted effect of over 20% in size; also: potency is read from the fitted curve at half-maximal effect
[8] = qHTS assay to identify small molecule antagonists of the estrogen receptor alpha (ER-alpha) signaling pathway using the BG1 cell line - cell viability counter screen (AID 743081);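 also: compound given together with 17beta-estradiol as the ER stimulus; nearly all actives have a fitted effect of over 45% in size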; also: potency is read from the fitted curve at half-maximal effect
[9] = qHTS assay to identify aromatase inhibitors - cell viability counter screen (AID 743084);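 also: cells stimulated with testosterone during compound exposure; nearly all actives have a fitted effect of over 55% in size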; also: potency is read from the fitted curve at half-maximal effect
[10] = biological target: Aryl hydrocarbon receptor (Homo sapiens) (UniProt P35869); experiment: qHTS assay to identify small molecule that activate the aryl hydrocarbon receptor (AhR) signaling pathway (AID 743085); also: nearly all actives have a fitted effect of over 15% in size; also: potency is read from the fitted curve at half-maximal effect;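 as to activation: HG2L7.5c1 human HepG2 liver cells with stably integrated DRE-driven firefly reporter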
Chain of Aryl hydrocarbon receptor (Homo sapiens) (P35869 whole entry, looked up): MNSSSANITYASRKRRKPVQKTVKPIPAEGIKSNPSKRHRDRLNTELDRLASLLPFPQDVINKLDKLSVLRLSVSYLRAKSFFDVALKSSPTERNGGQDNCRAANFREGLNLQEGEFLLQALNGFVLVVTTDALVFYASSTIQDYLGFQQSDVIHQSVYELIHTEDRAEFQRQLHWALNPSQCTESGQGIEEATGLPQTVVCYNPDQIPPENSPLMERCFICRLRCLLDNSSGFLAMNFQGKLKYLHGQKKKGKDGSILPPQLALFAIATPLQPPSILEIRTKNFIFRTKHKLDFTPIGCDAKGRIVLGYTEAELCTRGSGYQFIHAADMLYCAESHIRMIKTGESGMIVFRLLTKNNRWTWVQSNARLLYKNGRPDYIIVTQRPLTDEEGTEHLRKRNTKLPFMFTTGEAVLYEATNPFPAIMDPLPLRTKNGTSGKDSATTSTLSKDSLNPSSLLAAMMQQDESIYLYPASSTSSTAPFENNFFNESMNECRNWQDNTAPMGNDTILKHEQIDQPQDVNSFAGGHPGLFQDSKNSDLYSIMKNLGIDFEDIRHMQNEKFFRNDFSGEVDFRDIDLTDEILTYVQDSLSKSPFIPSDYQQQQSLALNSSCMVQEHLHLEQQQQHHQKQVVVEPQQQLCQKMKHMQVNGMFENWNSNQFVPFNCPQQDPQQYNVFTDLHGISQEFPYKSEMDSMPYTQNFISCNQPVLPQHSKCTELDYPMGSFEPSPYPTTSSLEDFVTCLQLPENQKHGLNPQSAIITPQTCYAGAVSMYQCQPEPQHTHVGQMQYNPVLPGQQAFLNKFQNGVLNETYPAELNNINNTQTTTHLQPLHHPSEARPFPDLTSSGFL
Summary of the method: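 Reporter assay in engineered HepG2 line HG2L7.5c1, whose plasmid carries twenty dioxin responsive elements upstream of firefly luciferase. Treatment lasted 24 h at 37C; ONE-Glo luminescence gauged induction.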

[11] = qHTS assay to identify small molecule that activate the aryl hydrocarbon receptor (AhR) signaling pathway - cell viability counter screen (AID 743086); also: nearly all actives have a fitted effect of over 45% in size; also: potency is read from the fitted curve at half-maximal effect
Summary of the method: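 HepG2-AhR-luc (HG2L7.5c1) cells, 4000/well, were preincubated 5 h at 37C, exposed to compound in qHTS format for 24 hr at 37C, then given CellTiter-Fluor for 30 min; viability was read as fluorescence in the reporter wells.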

[12] = biological target: Peroxisome proliferator-activated receptor gamma (Homo sapiens) (UniProt P37231); experiment: qHTS assay to identify small molecule agonists of the peroxisome proliferator-activated receptor gamma (PPARg) signaling pathway (AID 743094; active = well fitted activation curve with a large enough effect in the signal ratio in the repeat runs, not every such curve was filed as active; the % refers to the signal ratio)
Chain of Peroxisome proliferator-activated receptor gamma (Homo sapiens) (P37231 whole entry, looked up): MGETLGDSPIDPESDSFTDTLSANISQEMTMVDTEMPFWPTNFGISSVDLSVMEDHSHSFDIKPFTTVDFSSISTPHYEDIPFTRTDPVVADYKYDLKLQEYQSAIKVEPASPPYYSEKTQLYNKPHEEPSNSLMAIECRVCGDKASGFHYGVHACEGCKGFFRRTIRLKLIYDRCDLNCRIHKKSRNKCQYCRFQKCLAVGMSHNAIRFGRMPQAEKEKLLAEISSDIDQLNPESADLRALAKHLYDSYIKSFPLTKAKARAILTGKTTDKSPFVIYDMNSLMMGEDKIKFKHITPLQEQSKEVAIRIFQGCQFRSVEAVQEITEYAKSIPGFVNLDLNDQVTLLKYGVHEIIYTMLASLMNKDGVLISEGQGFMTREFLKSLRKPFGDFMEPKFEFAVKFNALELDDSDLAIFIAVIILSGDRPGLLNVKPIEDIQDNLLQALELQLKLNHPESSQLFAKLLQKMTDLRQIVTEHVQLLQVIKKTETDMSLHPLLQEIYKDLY
Summary of the method: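 Agonist activity was taken from a beta-lactamase reporter (FRET substrate, 1 h at room temperature) in HEK293H cells carrying a PPARg UAS-bla construct. Compounds in DMSO were incubated 17 h at 37C after a 5 h cell pre-incubation.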

[13] = biological target: Nuclear receptor subfamily 1 group I member 2 (Rattus norvegicus) (UniProt Q9R1A7); experiment: Rat pregnane X receptor (rPXR) activation by small molecules, qHTS assay (AID 1346983); conditions: rPXR luciferase reporter cells, One-Glo luminescence, 24 h; max activation: stronger effect = higher value; also: nearly all actives have a fitted effect of over 20% in size
Chain of Nuclear receptor subfamily 1 group I member 2 (Rattus norvegicus) (Q9R1A7 whole entry, looked up): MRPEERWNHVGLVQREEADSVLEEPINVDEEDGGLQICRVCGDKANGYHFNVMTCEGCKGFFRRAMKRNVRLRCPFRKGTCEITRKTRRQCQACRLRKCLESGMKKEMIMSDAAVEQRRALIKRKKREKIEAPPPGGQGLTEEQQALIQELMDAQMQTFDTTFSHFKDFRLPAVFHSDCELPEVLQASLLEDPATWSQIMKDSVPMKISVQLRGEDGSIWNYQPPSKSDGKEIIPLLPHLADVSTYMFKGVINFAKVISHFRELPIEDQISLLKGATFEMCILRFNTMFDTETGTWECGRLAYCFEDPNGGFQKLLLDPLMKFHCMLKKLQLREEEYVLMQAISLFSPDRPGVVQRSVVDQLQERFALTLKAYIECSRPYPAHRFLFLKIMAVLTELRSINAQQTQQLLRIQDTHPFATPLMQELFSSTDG
Summary of the method: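 Cell-based rPXR luciferase reporter assay, 2,000 cells per well, rested 5hr at 37 C before compound addition in DMSO, then 24 hr at 37 C. One-Glo reagent was added and luminescence read after 30 min at room temperature.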

[14] = biological target: Nuclear receptor subfamily 1 group I member 2 (Homo sapiens) (UniProt O75469); experiment: Human pregnane X receptor (PXR) activation by small molecules, qHTS assay (AID 1346985); also: nearly all actives have a fitted effect of over 40% in size; also: potency is read from the fitted curve at half-maximal effect
Summary of the method: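 DPX-2 cells (HepG2 co-transfected with a PXR response element and a CYP3A4-promoter luciferase construct) were seeded at 2,000 per well, rested 5 hr at 37C, then exposed to DMSO-dissolved compounds for 24 hr. Activation was read as luciferase luminescence.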

[15] = qHTS assay to identify small molecule antagonists of the estrogen receptor alpha (ER-alpha) signaling pathway using the BG1 cell line (AID 743080; calls by dose curve;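 also: BG1 cells stimulated with 17beta-estradiol alongside compound; nearly all actives have a fitted effect of over 25% in size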)
Summary of the method: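 Luciferase inhibition measured with ONE-Glo after 30 min at RT in BG1Luc4E2 cells given test compounds and 17beta-estradiol for 21.5 h at 37 C; CellTiter-Fluor viability read in the same wells beforehand.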

[16] = biological target: Aromatase (Homo sapiens) (UniProt P11511); experiment: qHTS assay to identify aromatase inhibitors (AID 743083); also: nearly all actives have a fitted effect of over 55% in size; also: potency is read from the fitted curve at half-maximal effect
Chain of Aromatase (Homo sapiens) (P11511 whole entry, looked up): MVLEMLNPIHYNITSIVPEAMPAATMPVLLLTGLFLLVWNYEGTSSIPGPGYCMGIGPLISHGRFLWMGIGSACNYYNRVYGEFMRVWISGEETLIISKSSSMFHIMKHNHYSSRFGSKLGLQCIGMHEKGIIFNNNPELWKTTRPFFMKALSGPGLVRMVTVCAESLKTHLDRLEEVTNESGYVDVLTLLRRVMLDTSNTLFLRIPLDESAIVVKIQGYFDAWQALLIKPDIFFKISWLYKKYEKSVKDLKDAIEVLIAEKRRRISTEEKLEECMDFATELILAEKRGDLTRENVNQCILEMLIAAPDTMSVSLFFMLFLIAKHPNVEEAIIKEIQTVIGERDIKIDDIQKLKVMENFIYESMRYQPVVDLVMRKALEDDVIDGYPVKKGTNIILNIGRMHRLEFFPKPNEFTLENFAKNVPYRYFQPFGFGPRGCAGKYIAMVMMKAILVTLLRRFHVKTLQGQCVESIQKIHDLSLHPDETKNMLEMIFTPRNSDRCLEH

[17] = biological target: Nuclear receptor subfamily 1 group I member 2 (Homo sapiens) (UniProt O75469); experiment: CYP3A4 induction through human pregnane X receptor (PXR) by small molecules, qHTS assay (AID 1346984); also: nearly all actives have a fitted effect of over 40% in size; also: potency is read from the fitted curve at half-maximal effect
Summary of the method: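 Read-out is luminescence after One-Glo addition, following a 3 hr, 37C incubation with Luciferin-IPA CYP3A4 substrate (3uM final). Before that, compounds were on DPX-2 cells (HepG2 co-transfected with PXR element plus CYP3A4-promoter luciferase) for 24 hr at 37C.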
% is scaled to controls: 0 for no effect and ±100 for the full control effect.

CC(C)c1nc(N(C)S(C)(=O)=O)nc(-c2ccc(F)cc2)c1/C=C/C(O)CC(O)CC(=O)O (centres undefined)
inactive: Potency [1] | Potency [2] | Potency [3] | Potency [4] | Potency [5] | Potency [6] | Potency [8] | Potency [9] | Potency [10] | Potency [11] | Potency [12] | max activation [13] 0.498% | Potency [14]
active: Potency [7] 26.6 µM

CN1CCC(CN2c3ccccc3Sc3ccccc32)C1 (centres undefined)
inactive: Potency [5] | Potency [6] | Potency [7] | Potency [15] | Potency [8] | Potency [16] | Potency [9] | Potency [10] | max activation [13] -2.87%
active: Potency [1] 10.6 µM | Potency [2] 11.9 µM | Potency [17] 0.891 µM

CCCCC(=O)OCC(=O)[C@]1(O)Cc2c(O)c3c(c(O)c2[C@@H](O[C@H]2C[C@H](NC(=O)C(F)(F)F)[C@H](O)[C@H](C)O2)C1)C(=O)c1c(OC)cccc1C3=O
inactive: Potency [5] | Potency [16] | Potency [10] | Potency [17] | Potency [14]
active: Potency [1] 9.44 µM | Potency [2] 5.96 µM | Potency [8] 23.7 µM

CCN(CC)CCOCCOC(=O)C(CC)(CC)c1ccccc1
active: Potency [1] 26.6 µM | Potency [2] 23.7 µM | Potency [17] 31.6 µM
inactive: Potency [3] | Potency [5] | Potency [16] | Potency [9] | Potency [10] | Potency [11] | Potency [12] | max activation [13] 2.25%

O=C1CC[C@@H](C(=O)N2CSC[C@H]2C(=O)O)N1 ([pGlu]-[Thz]-OH)
inactive: Potency [1] | Potency [2] | Potency [3] | Potency [4] | Potency [5] | Potency [6] | Potency [7] | Potency [8] | Potency [16] | Potency [9] | Potency [10] | Potency [11] | Potency [12] | max activation [13] 0.797% | Potency [17]

CCc1ccc2c(c1)N(CC(C)CN(C)C)c1ccccc1S2 (centres undefined)
inactive: Potency [5] | Potency [6] | Potency [7] | Potency [8] | Potency [10] | max activation [13] 1.61%
active: Potency [2] 11.9 µM | Potency [17] 12.6 µM

CS(=O)(=O)c1ccc(C2=C(c3ccccc3)C(=O)OC2)cc1
inactive: Potency [1] | Potency [2] | Potency [3] | Potency [5] | Potency [8] | Potency [16] | Potency [9] | Potency [11] | Potency [12] | Potency [17] | Potency [14]

CCNC(=O)[C@@H]1CCCN1C(=O)[C@H](CCCN=C(N)N)NC(=O)[C@H](CC(C)C)NC(=O)[C@@H](Cc1c[nH]c2ccccc12)NC(=O)[C@H](Cc1ccc(O)cc1)NC(=O)[C@H](CO)NC(=O)[C@H](Cc1c[nH]c2ccccc12)NC(=O)[C@H](Cc1cnc[nH]1)NC(=O)[C@@H]1CCC(=O)N1
inactive: Potency [10] | max activation [13] -27.8% | Potency [17] | Potency [14]
active: Potency [1] 1.5 µM | Potency [2] 1.33 µM | Potency [5] 10.7 µM | Potency [8] 10.6 µM | Potency [16] 13.3 µM | Potency [9] 29.8 µM | Potency [11] 7.5 µM

N#Cc1ccc2c(c1)N(CCCN1CCC(O)CC1)c1ccccc1S2
active: Potency [1] 9.44 µM | Potency [2] 21.1 µM
inactive: Potency [4] | Potency [5] | Potency [6] | Potency [7] | Potency [15] | Potency [8] | Potency [16] | Potency [9] | Potency [10] | Potency [12] | max activation [13] -1.43%

S=C1SCN(Cc2ccccc2)CN1Cc1ccccc1
inactive: Potency [4] | Potency [5] | Potency [6] | Potency [8] | Potency [16] | Potency [9] | Potency [10] | Potency [11] | max activation [13] 2.55%
active: Potency [1] 18.8 µM | Potency [2] 18.8 µM | Potency [7] 26.6 µM | Potency [14] 14.1 µM

OCCO[C@@H]1[C@@H](O)[C@H](O)[C@@H](CO)O[C@@H]1O
inactive: Potency [1] | Potency [5] | Potency [6] | Potency [7] | Potency [8] | Potency [16] | Potency [9] | Potency [10] | Potency [11] | Potency [12] | max activation [13] -3.49% | Potency [17]

O=C1CSC2(CCN(CCCN3c4ccccc4Sc4ccc(Cl)cc43)CC2)N1
active: Potency [1] 10.6 µM | Potency [2] 10.6 µM | Potency [10] 13.3 µM
inactive: Potency [6] | max activation [13] 2.22% | Potency [17]

CN1CCCC(CN2c3ccccc3Sc3ccccc32)C1 (centres undefined)
inactive: Potency [5] | Potency [6] | Potency [7] | Potency [15] | Potency [8] | Potency [9] | Potency [10] | Potency [11] | Potency [12] | max activation [13] -5.65%
active: Potency [2] 11.9 µM | Potency [4] 19 µM [inhibitor] | Potency [17] 25.1 µM

CC(C)N1CCN(c2ccc(OC[C@H]3CO[C@](Cn4cncn4)(c4ccc(Cl)cc4Cl)O3)cc2)CC1
inactive: Potency [4] | Potency [6] | Potency [7] | Potency [9] | Potency [12] | max activation [13] -0.695% | Potency [17]
active: Potency [1] 6.39 µM | Potency [2] 4.52 µM | Potency [14] 5.62 µM

C=C1C(=O)O[C@H]2[C@H]1CC/C(C)=C\CC[C@@]1(C)O[C@@H]21
active: Potency [1] 8.41 µM | Potency [2] 7.5 µM | Potency [16] 21.1 µM | Potency [9] 18.8 µM | Potency [11] 16.8 µM
inactive: Potency [4] | Potency [5] | Potency [15] | Potency [8] | Potency [10] | max activation [13] -19.8% | Potency [17]
